Experimental data: PubChem BioAssay AID1117267 (The Scripps Research Institute Molecular Screening Center, 2014)
Screen size: about 92,000 compounds; about 1,200 (1.3%) were called active. This excerpt belongs to a sample that is enriched for actives. Values without a mark were called inactive.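 Rule for the calls: active = activation above the mean of all tested compounds plus 3 SD (cut at about 9.5% in these data); inactive = the rest.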

Assay: compounds raising TTR promoter-driven luciferase – cell-based, luminescence, SH-SY5Y, TTR promoter Gaussia luciferase, primary screen (AID 1117267);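 note: cells exposed to compounds for one day before reading; 0% = median of all test compound wells on the plate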
Conditions: at 16.7 µM, hits give high values, 100% = recombinant luciferase protein wells

Compound	activation
COc1ccc2c(c1)O/C(=C\c1ccccc1O)C2=O	-0.14%
CC(=O)c1ccc2c(c1)OCCOCCOc1ccc(C(C)=O)cc1OCCOCCO2	1.09%
CC(=O)NC1(c2ccc(F)cc2)CCN(C(=O)c2c(F)cccc2F)CC1	0.91%
CCOc1ccc(CN2CCN(Cc3ccon3)CC2CCO)cc1 (stereo not drawn)	7.67%
Cc1ccc(CN2CCCOCCS2(=O)=O)cc1	11.7% (active)
COc1ccc(CN2CN(C3CCCC3)CSC2=S)cc1	-1.82%
O=C(O)CSc1nccc2ccccc12	-2.92%
Cc1ccc(C(=O)NCCNC(=O)c2cnccn2)cc1	-0.47%
COc1cccc(C2CC(c3cccs3)=NN2C(=O)CSC2=NCCS2)c1OC (stereo not drawn)	-2.03%
COc1cc(NC(=S)N2CCCC(C)C2)cc(OC)c1OC (stereo not drawn)	4.11%
CCOc1cccc(NC(=O)C2CCCN(S(=O)(=O)c3ccc(OC)cc3)C2)c1 (stereo not drawn)	-2.33%
CC(=O)c1c(C)[nH]c(C(=O)COc2ccc3c(C)cc(=O)oc3c2)c1C	11.5% (active)
Cc1ccc(C(=O)COC(=O)CCCC(=O)NC2CCCCC2)cc1[N+](=O)[O-]	-0.69%
O=S(=O)(NCCCN1CCOCC1)c1ccc(F)c(Cl)c1	14.3% (active)
CCOc1ccc(CCN2C(=O)C(=O)N([C@@H](Cc3ccc(O)cc3)CN3CCC[C@H]3CN3C(=O)C(=O)NC[C@@H]3CC(C)C)C[C@@H]2Cc2ccccc2)cc1	2.35%
N#Cc1c(N2CCCCC2)nc(N)c2c(N)nc(SCC(=O)O)cc12	0.31%
O=C(CCC(=O)c1cccs1)Nc1nc2ccccc2s1	0.06%
N#Cc1ccc(CSc2nnc3ccccn23)cc1	-0.39%
CC(=O)Nc1ccc(N2C(=O)CC(Sc3nccc(C)n3)C2=O)cc1 (stereo not drawn)	-1.45%
Cc1cc(C(=O)CSc2nc(N)cc(=O)[nH]2)c(C)n1Cc1ccco1	0.58%
CCOC(=O)Cc1csc(NC(=O)COc2ccc3c(C)cc(=O)oc3c2)n1	-0.4%
O=C(CCC(=O)c1cccs1)NC1CCCCCC1	-2.1%
Cn1nc(-c2ccccc2)c2cc([N+](=O)[O-])ccc21	2.37%
COc1ccccc1CC(=O)Nc1ccc(S(=O)(=O)N2CCCC2)cc1	1%

Compound	activation
Cc1ccccc1Nc1c([N+](=O)[O-])ccc2nonc12	-2.33%
COc1cc(C(C)=O)ccc1OC(C)C(=O)Nc1ccc(S(=O)(=O)N2CCCC2)cc1 (stereo not drawn)	10% (active)
CC(=O)OCc1cc(=O)n(C)c(=O)n1C	1.42%
Cc1cccc(NC(=O)c2cccc(C(F)(F)F)c2)c1	0.86%
O=C(COc1ccc(Cl)cc1Cl)NCCCNC(=O)c1cnccn1	1.09%
CCCCCc1ccc(-c2cn(Cc3ccc4ccccc4c3)nn2)cc1	10.7% (active)
O=C(NNC(=O)c1cc(S(=O)(=O)N2CCCCC2)ccc1Cl)c1ccccc1O	11.9% (active)
COC(=O)COc1ccc2oc(=O)cc(C)c2c1	-3.29%
Brc1ccc(-c2csc(N/N=C/c3cccnc3)n2)cc1	-4.96%
Cc1c(C#N)c(NC(=O)c2ccccc2)n(Cc2ccccc2)c1C	10.7% (active)
Cc1cccc(OCCCC(=O)Nc2ccc(S(=O)(=O)N3CCCC3)cc2)c1	-3.27%
Cc1nc(Nc2ccc3c(c2)OCCO3)c2nnn(Cc3ccccc3Cl)c2n1	11.8% (active)
COc1ccc(S(=O)(=O)Nc2ccc(S(=O)(=O)N3CCCCC3)cc2)cc1OC	-1.7%
O=C(CSc1n[nH]c(-c2cccnc2)n1)Nc1ccc(Cl)cc1	-0.75%
O=C(N/N=C/c1cccnc1)c1cc2ccccc2cc1O	-0.26%
COC(=O)C1CCN(C(=O)c2ccc3oc(Cc4ccc(Cl)cc4)nc3c2)CC1	-1.37%
CCOC(=O)c1cc(C(=O)Nc2ccc(S(=O)(=O)Nc3ccc(OC)cc3)cc2)nn1C	-1.23%
Cc1ccc(C(=O)Nc2c(C#N)c(C)c(C)n2Cc2ccccc2)cc1	0.67%
NC(=O)C1(Nc2ccccc2Cl)CCCC1	-2.76%
Nc1nc(SCC(=O)Nc2ccc(Cl)c([N+](=O)[O-])c2)n[nH]1	9.76% (active)
CCOC(=O)c1c(C)c(C(=O)NCCc2ccc(S(N)(=O)=O)cc2)c(C)n1CC	-1.43%
O=C(Nc1ccccc1C(=O)N1CCCCCC1)c1ccccc1Cl	21.4% (active)
COC(=O)C[C@@H]1C=C[C@@H](NS(=O)(=O)c2cccc(OC)c2)[C@@H](CO)O1	2.56%
COc1ccc2[nH]c3c(=O)n(Cc4ccco4)cnc3c2c1	1.08%

Compound	activation
COc1ccc(C(C)NC(=O)C23CC4CC(CC(C4)C2)C3)cc1 (stereo not drawn)	0.59%
COc1ccc(-c2oc3ncn(Cc4ccco4)c(=N)c3c2-c2ccc(OC)cc2)cc1	11.8% (active)
O=C(CCc1n[nH]c(=O)[nH]c1=O)N/N=C/c1ccc(Br)o1	3.17%
COc1c(C)cc(C(O)c2ncc(-c3cccc(C(F)(F)F)c3)[nH]2)cc1C (stereo not drawn)	-1.28%
Cc1nc2nc(C)c(CCC(=O)N3CCN(c4ccccc4)CC3)c(C)n2n1	25.8% (active)
COc1cccc2cc(/C(C)=N/NC(=O)c3ccco3)oc12	1.86%
CCOCC(=O)Nc1sc2c(c1C(=O)OCC)CCCC2	2.19%
C=CCOc1ccc(/C=C2\SC(=S)N(CCC(=O)O)C2=O)cc1	0.39%
OC(c1ccccc1)(c1ccccc1)C1CCN(CCCOc2ccccc2)CC1	-2.2%
CCOc1ccc(N=C2NC(=O)S/C2=C\c2ccc(O)cc2)cc1	11.2% (active)
CC(C)Cn1c(N)c(C(=O)COC(=O)C2CCCN2C(=O)c2cccs2)c(=O)n(C)c1=O (stereo not drawn)	-0.78%
CC(=O)Nc1ccc(C(=O)Nc2nc(-c3cc(C)n(Cc4ccccc4)c3C)cs2)cc1	-0.51%
O=C(O)Cn1c(Cc2ccccc2)nc2ccccc21	20.6% (active)
O=C(NNC1=NCCC1)c1cccc(S(=O)(=O)N2CCCCC2)c1	12% (active)
CCOC(=O)c1c(C)oc2cc(Sc3ccccc3)c(O)c(O)c12	-2.74%
COc1ccc(S(=O)(=O)NCC(=O)NCc2cc(=O)n(C)c(=O)n2C)cc1F	53.5% (active)
NC(=O)c1oc2ccccc2c1NC(=O)CS(=O)(=O)c1ccccc1	-0.61%
CCCOC1CCCN(Cc2cn(C)nc2-c2ccccc2F)C1 (stereo not drawn)	0.85%
COc1cc2c(cc1CNC[C@H]1O[C@@H](n3cnc(C(N)=O)n3)[C@H](O)[C@@H]1O)OCO2	1.81%
O=C(Nc1nncs1)c1cccc(S(=O)(=O)N2CCCCC2)c1	0.77%
N#Cc1ccc(/C=C2\CCn3c2nc2cc(C(=O)O)ccc2c3=O)cc1	-0.49%
COC[C@@H]1CCCN1c1ccc2c(c1)O[C@H](C)CCN(C1CC1)S2(=O)=O	1.42%
COC(=O)[C@@]12C[C@@H](CC(=O)N3CCCCC3)C(=O)N(Cc3ccc4c(c3)OCO4)C1=CCC(C)(C)C2	-2.52%
C/C(CC(=O)Nc1ccc(Cl)cc1)=N\NC(=O)C(=O)NCCO	-1.14%

Compound	activation
COc1ccc(CCOC(=O)CNC(=O)c2ccc(Cl)cc2Cl)cc1	-0.5%
CCCCCCNS(=O)(=O)c1ccccc1Br	-0.76%
O=C(Cc1ccccc1)Nc1cccc(NC(=O)c2ccccc2)c1	-1.17%
CCOC(=O)c1c(-c2ccccc2)oc2ccc(OCC(=O)NN)cc12	3.27%
COc1ccc(-c2cc(C(=O)N/N=C/c3cccnc3)c3ccccc3n2)c(OC)c1	-1.67%
O=C(Nc1ccc(C(=O)O)cc1)/C(=C\c1ccccc1)NC(=O)c1ccc(Br)cc1	0.53%
COc1ccccc1N1CCN(Cc2cc(OC)c3c(c2)OCO3)CC1	16.9% (active)
COc1ccc(C(=O)C(C)OC(=O)c2cccc(S(=O)(=O)Nc3c(C)n(C)n(-c4ccccc4)c3=O)c2)cc1 (stereo not drawn)	0.13%
N#Cc1cccc(CN2CCC(=O)N(CCO)CC2)c1	14.7% (active)
O=C1CN(C(=O)COC(=O)/C=C/c2ccc(F)cc2)c2ccccc2N1	0.24%
COc1ccc(NC(=O)CCNC(=O)Cn2cnc3sc4c(c3c2=O)CCCC4)cc1OC	-1.59%
CCc1ccccc1OCC(=O)Nc1ccc(C)c(S(=O)(=O)N2CCCCCC2)c1	-2%
COc1ccc(CCNC(=O)C(Sc2ccccn2)c2ccccc2)cc1OC (stereo not drawn)	1%
O=C(NC(=O)c1ccccc1N1CCCCC1)Nc1ccc(Br)cc1	22.9% (active)
CCN(CC)CCCN=C(N)N	-0.95%
Cc1ccc(NC(=S)NCc2ccccc2Cl)c(C)c1	0.72%
CCC(C)C(=O)Nc1ccccc1N1CCN(c2ccc(F)cc2)CC1 (stereo not drawn)	1.32%
FC(F)(F)c1cc(-c2ccco2)nc(N2CCOCC2)n1	2.59%
O=C(c1cc(S(=O)(=O)N2CCOCC2)ccc1Cl)N1CCOCC1	2.72%
O=C(Cn1cnc2ccccc21)Nc1ccccc1-c1ccccc1	-1.54%
COc1ccc(C(CNC(=O)c2ccc(S(=O)(=O)Nc3ccccc3C)cc2)N2CCOCC2)cc1 (stereo not drawn)	0.05%
